SMILES strings stand for the structures. Structures can show the parent of a compound that is named as a salt.

This note sets out measurements from the supplement of paper PMC11634586.

The test system of the test is NCI-H1688. Put plainly: inhibition of cell viability relative to untreated control (fraction); higher = stronger growth inhibition, active = 0.5 or more. Particulars: 30 µM; 24 h. An outline of the steps:
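Inhibition of cell viability appears as a fraction, based on viability relative to untreated cells. The assay used NCI-H1688 small cell lung cancer cells seeded in 96-well plates at 3 × 10^3 cells/well, treated one day later with a natural compound library (TargetMol) at 30 µM for 24 h at 37°C and 5% CO2. Absorbance at 450 nm with Cell Counting Kit-8 was recorded in triplicate.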
With `COC(=O)[C@@H]1[C@H]2C[C@H]3c4[nH]c5ccccc5c4CCN3C[C@@H]2CC[C@@H]1O` [Yohimbine hydrochloride], the “inhibition of cell viability” value was 0.0994 (inactive).
The figure for `C[n+]1cc2c3c(ccc2c2ccc4cc5c(cc4c21)OCO5)OCO3` [Sanguinarine chloride] is 0.982 (active); for `O=C(O)[C@@H](O)[C@H](O)[C@H](O)[C@@H](O)C(=O)O` [Mucic Acid] it is 0.0761 (inactive); for `O=c1oc2c(O)c(O)cc3c(=O)oc4c(O)c(O)cc1c4c23` [Ellagic acid] it is -0.099 (inactive).
The figure for `O=c1[nH]cnc2c1ncn2[C@H]1C[C@H](O)[C@@H](CO)O1` [2'-Deoxyinosine] is -0.00407 (inactive); for `NCCc1c[nH]cn1` [Histamine] it is 0.233 (inactive).
The figure for `CC(C)(S)[C@@H](N)C(=O)O` [Artamine] is 0.0772 (inactive); for `O=C[C@H](NS(=O)(=O)O)[C@@H](O)[C@H](O)[C@H](O)CO` [N-Sulfo-glucosamine sodium salt] it is 0.162 (inactive); for `COc1cc(C(=O)O)cc(OC)c1O` [Syringic acid] it is 0.0408 (inactive).
On to `C[C@H]1O[C@@H](O[C@H]2CC[C@@]3(C)[C@@H](CC[C@]4(C)[C@@H]3C=C[C@]35OC[C@@]6(CCC(C)(C)C[C@H]63)[C@@H](O)C[C@]54C)[C@]2(C)CO)[C@H](O)[C@@H](O[C@@H]2O[C@H](CO)[C@@H](O)[C@H](O)[C@H]2O)[C@H]1O` [Saikosaponin A], for which the “inhibition of cell viability” value is 1 (active).
`Cn1c(=O)c2[nH]cnc2n(C)c1=O` [Aminophylline]: the “inhibition of cell viability” value is 0.644 (active).
The figure for `NC(N)=O` is -0.0194 (inactive); for `NC(=O)NCCC[C@H](N)C(=O)O` [Citrulline] it is -0.126 (inactive); for `CC1OC(OC2C(OC3CCC4(C)C(CCC5(C)C4CC=C4C6CC(C)(C)CCC6(C(=O)OC6OC(COC7OC(CO)C(O)C(O)C7O)C(O)C(O)C6O)CCC45C)C3(C)CO)OCC(O)C2O)C(O)C(O)C1O` (stereo not drawn) [Dipsacoside B] it is 0.235 (inactive).
The same measure for `CC(C)=CCC[C@](C)(O[C@@H]1O[C@H](CO[C@@H]2O[C@@H](CO)[C@H](O)[C@H]2O)[C@@H](O)[C@H](O)[C@H]1O)[C@H]1CC[C@]2(C)[C@@H]1[C@H](O)C[C@@H]1[C@@]3(C)CC[C@H](O[C@@H]4O[C@H](CO)[C@@H](O)[C@H](O)[C@H]4O[C@@H]4O[C@H](CO)[C@@H](O)[C@H](O)[C@H]4O)C(C)(C)[C@@H]3CC[C@]12C` [Ginsenoside Rc]: -0.0382 (inactive); for `O=C(/C=C/c1ccc(O)cc1)c1ccc(O)cc1O` [Isoliquiritigenin]: 0.485 (inactive).
The same measure for `NC(=O)CCC(N)C(=O)O` (racemic) [DL-Glutamine]: -0.221 (inactive).
For the molecule `COc1cc(CNC(=O)CCCC/C=C/C(C)C)ccc1O` [Capsaicin], the “inhibition of cell viability” value is 0.0438 (inactive).
The figure for `O=c1c(-c2ccc(O)cc2)coc2cc(O[C@@H]3O[C@H](CO)[C@@H](O)[C@H](O)[C@H]3O)ccc12` [Daidzin] is -0.0211 (inactive).
Consider `C[C@@H]1O[C@@H](O[C@H]2[C@H](Oc3cc(O)c4c(c3)O[C@H](c3ccc(O)cc3)CC4=O)O[C@H](CO)[C@@H](O)[C@@H]2O)[C@H](O)[C@H](O)[C@H]1O` [Naringin], for which the “inhibition of cell viability” value is 0.06 (inactive).
The figure for `O=C(O)c1cc(=O)[nH]c(=O)[nH]1` [Orotic acid] is -0.0262 (inactive).
On to `O=C(O)c1ccc(O)c(O)c1` [Protocatechuic acid], for which the “inhibition of cell viability” value is 0.00558 (inactive).
For `COC(=O)CC[C@@H](C)[C@H]1CC[C@H]2[C@@H]3[C@H](O)C[C@@H]4C[C@H](O)CC[C@]4(C)[C@H]3C[C@H](O)[C@]12C` [Methyl Cholate], the “inhibition of cell viability” value was 0.013 (inactive).
As for `O=C(O)CCCC[C@@H]1SC[C@@H]2NC(=O)N[C@@H]21` [D-Biotin], the “inhibition of cell viability” value was -0.0414 (inactive).
The same measure for `COc1cc2ccc(=O)oc2cc1O` [Scopoletin]: -0.00563 (inactive).
The figure for `NC1C(O)O[C@H](CO)C(O[C@@H]2O[C@H](CO)C(O[C@@H]3O[C@H](CO)[C@@H](O)[C@H](O)[C@H]3N)[C@H](O)C2N)C1O` (stereo partly drawn) [Chitosan] is 0.266 (inactive); for `O=C1C[C@@H](c2ccc(O[C@@H]3O[C@H](CO)[C@@H](O)[C@H](O)[C@H]3O)cc2)Oc2cc(O)ccc21` [Liquiritin] it is 0.0621 (inactive); for `COc1cc(O)c(C(C)=O)c(OC)c1` [Xanthoxyline] it is -0.308 (inactive).
The same measure for `CC[C@H]1OC(=O)[C@H](C)[C@@H](O[C@H]2C[C@@](C)(OC)[C@@H](O)[C@H](C)O2)[C@H](C)[C@@H](O[C@@H]2O[C@H](C)C[C@H](N(C)C)[C@H]2O)[C@](C)(O)C[C@@H](C)C(=O)[C@H](C)[C@@H](O)[C@]1(C)O` [Erythromycin]: 0.0155 (inactive); for `CO[C@H]1C[C@@H]2CC[C@@H](C)[C@@](O)(O2)C(=O)C(=O)N2CCCC[C@H]2C(=O)O[C@H]([C@H](C)C[C@@H]2CC[C@@H](O)[C@H](OC)C2)CC(=O)[C@H](C)/C=C(\C)[C@@H](O)[C@@H](OC)C(=O)[C@H](C)C[C@H](C)/C=C/C=C/C=C/1C` [Rapamycin (Sirolimus)]: 0.76 (active).
As for `O=C1CCC[C@@H]2[C@H]3CCC[N+]4([O-])CCC[C@@H](CN12)[C@@H]34` (stereo partly drawn) [Oxymatrine], the “inhibition of cell viability” value is 0.0776 (inactive).
For the molecule `OC[C@H]1O[C@@H](Oc2cc(O)cc(/C=C/c3ccc(O)cc3)c2)[C@H](O)[C@@H](O)[C@@H]1O` [Piceid], the “inhibition of cell viability” value is 0.175 (inactive).
In the case of `C[C@@H]1O[C@@H](Oc2c(-c3ccc(O)c(O)c3)oc3cc(O)cc(O)c3c2=O)[C@H](O)[C@H](O)[C@H]1O` [Quercitrin], the “inhibition of cell viability” value was 0.325 (inactive).
For `C=C1C[C@]23C[C@@]1(O)CC[C@H]2[C@@]12C=C[C@H](O)[C@@](C)(C(=O)O1)[C@H]2[C@@H]3C(=O)O` [Gibberellic acid], the “inhibition of cell viability” value is 0.0962 (inactive).
The same measure for `CCCCCCCCCCCCCCCCCCCCCCCCCCCCCCO`: 0.22 (inactive).
Regarding `CC(C)(CO)[C@@H](O)C(=O)NCCC(=O)NCCSSCCNC(=O)CCNC(=O)[C@H](O)C(C)(C)CO` [D-Pantethine], the “inhibition of cell viability” value was -0.262 (inactive).
The same measure for `Cc1cccc(C)c1NC(=O)c1ccccc1C(=O)O` [Ftaxilide]: -0.0604 (inactive); for `COc1cc2ccc(=O)oc2c(O)c1O` [Fraxetin]: -0.0287 (inactive).
